# Experimental data: ChEMBL document CHEMBL3988442, “University of Dundee, Small-Polar-MMV Screening Library” (2021)
# The campaign covered roughly 48,000 compounds. About 13,000 (27%) showed an effect of 50% or more. Some of the results follow.
# Test system: Wolbachia pipientis
# Assay: Anti-Wolbachia Cell-Based Screen
# Format: functional
# Set-up: scale not given: in the data most compounds retested in dose-response had high values
# Conditions: 5 µM
row,SMILES,Percent Effect [%]
1,Cc1ccc(C(C)NC(=O)Nc2ccccc2CN2CCOCC2)o1 (stereo unspecified),2.687
2,CC(C)NS(=O)(=O)c1cc(C(=O)O)cc(-c2ccccc2C#N)c1,4.012
3,Cn1cc(CN2C[C@@H](F)[C@@H](OCc3nc4cnccc4[nH]3)C2)cn1,-2.303
4,COc1ccc(-c2nc(CN3CCCS3(=O)=O)co2)cc1,-14.94
5,CCn1c(CN(C)C)nnc1C1CCN(Cc2ccccn2)CC1,2.831
6,Cc1nn2cccnc2c1C(=O)NCc1ccccc1OCC1CC1,6.014
7,Cc1nccn1CC1CCCN(C(=O)Cc2ccsc2)C1 (stereo unspecified),91.27
8,Cc1cc(C(=O)N(C)Cc2cnn(C)c2)c(NC(=O)C(C)(C)C)s1,-6.693
9,CC(C)=CCN1CCOC(Cn2nc(C)cc2C)C1 (stereo unspecified),-20.01
10,O=C(O)C1CN(Cc2cnc(C3CCCCC3)nc2)CCO1 (stereo unspecified),-13.64
11,CC(C)N(C)C(=O)c1ccc(Cl)c(NC(=O)COCC2CC2)c1,-4.037
12,CC(Cn1cccn1)NC(=O)C1=Cc2ccccc2OC1 (stereo unspecified),2.492
13,Cc1nc(CN(C)C2CCN(Cc3nc4ccccc4s3)C2)no1 (stereo unspecified),10.14
14,CC(NC(=O)Nc1nccs1)C(=O)NC1CCCC1 (stereo unspecified),13.07
15,COc1ccc(-c2cc3nn(CC(N)=O)c(=O)n3c(C)n2)cc1,110.8
16,O=C1O[C@@H]2CN(S(=O)(=O)N3CCCC3)C[C@@H]2N1CCc1cccc(Cl)c1,9.806
17,COC(=O)CNc1cc(C(=O)NCC(F)(F)F)cc(F)c1C,5.099
18,C=Cn1ncc(CN2C[C@@H]3CCCN3C[C@@H]2CCSC)c1C,137.5
19,CN(C)S(=O)(=O)N1C[C@@H](OCc2ccccn2)[C@H]2OCCC[C@H]21,-8.506
20,CC(C)Nc1nc2c(cc1C(=O)O)CCN(Cc1ccsc1)CC2.O=C(O)C(F)(F)F.O=C(O)C(F)(F)F,98.93
21,Cc1nc(N2CCCC2)nc2c1CCN(C(=O)C1CCCC1)CC2,4.07
22,Cc1ccc(N2CC3(CCN(S(=O)(=O)C4CC4)C3)C2)nn1,-11.71
23,c1cnn(Cc2ccc(CN3CCC4(CCNCC4)C3)cc2)c1,15.29
24,CN(C)C(=O)N1CC(=O)NCC12CCN(C(=O)c1ccco1)C2 (stereo unspecified),-32.82

row,SMILES,Percent Effect [%]
1,CCOCc1cnc2n1CCN(C(=O)c1ccoc1C)C2C (stereo unspecified),98.54
2,COCCCN1CC2(CCN(Cc3cc(C(C)C)no3)CC2)CC1=O,-15.73
3,COc1cccc2ccc(CN3CCN(c4ncccn4)CC3)nc12,-3.273
4,COc1cccc(C(C(=O)O)N(C)Cc2ccc(C)o2)c1 (stereo unspecified),105.1
5,COc1ccc2[nH]nc(CN3CCC(C(C)N(C)C)CC3)c2c1 (stereo unspecified),2.332
6,CC[C@@]1(O)CCN(C(=O)c2ccc(OC(F)F)cc2)C[C@H]1O,-4.955
7,NCCC(=O)N1CCC2(CC1)CN(C(=O)Cc1ccc(Cl)cc1)CCO2,115.1
8,O=C(NCCCN1CCOCC1)c1ccnc(OCc2ccccc2)c1,13.78
9,CCCc1ccc(CN2CCN(C(=O)CC(C)C)[C@@H]3CS(=O)(=O)C[C@@H]32)o1,-2.422
10,CCn1cc(NC(=O)NCC(C)(C)N2CCc3ccccc3C2)cn1,107.6
11,O=C(C1CC1)N1CCN(C(=O)CSc2ccccn2)[C@H]2CS(=O)(=O)C[C@H]21,-23.43
12,CC(C)Nc1ncc(-c2ccncc2)c([C@@H]2CCCO2)n1,174
13,O=S(=O)(c1ccccc1)N1CCCC(Cn2cncn2)C1 (stereo unspecified),-7.569
14,O=C(c1cccnc1SC/C=C/c1ccccc1)N1CC[C@H](O)C1,8.97
15,CN(C)c1cc2c(nn1)CCN(C(=O)C1Cc3ccccc3S1)C2 (stereo unspecified),-0.2262
16,CN(CCc1ccccc1)Cc1cnc(C2(C)CCCCO2)nc1 (stereo unspecified),153.2
17,C=C(C)CN1CCOC(Cn2cncn2)C1 (stereo unspecified),-5.235
18,CCCc1cc(C(=O)NCCN2C(=O)c3ccccc3C2=O)[nH]n1,-4.22
19,CC(C)N(Cc1cccnc1)C(=O)CNc1ccc(C#N)cc1,-12.71
20,COc1ccccc1CC1CCCN(CCC#N)C1 (stereo unspecified),-6.976
21,CC(NCc1cccc(S(=O)(=O)N(C)C)c1)c1cccnc1 (stereo unspecified),-5.764
22,CC(C)S(=O)(=O)CC(=O)NCC(Cc1ccc(F)cc1)C(N)=O (stereo unspecified),124.5
23,CCN(C(=O)c1ccc2nnc(C3CCN(C)C3)n2c1)C(C)C.O=C(O)C(F)(F)F (stereo unspecified),-13.6
24,CC(C)CN1CC(O)CN(S(=O)(=O)c2ccccc2)CC1=O (stereo unspecified),100.2

row,SMILES,Percent Effect [%]
1,Cc1ncc2c(n1)CN(CCOCC(F)(F)F)CC2,-8.792
2,Br.Cc1ccccc1OC1CCN(CC(=O)Nc2ccn(C)n2)CC1,95.2
3,N#Cc1c(N)nc2c(c1C1CCOC1)CCc1cc(O)ccc1-2 (stereo unspecified),95.46
4,C=C(C)COc1ccccc1CN1CCCC(C(=O)NCCCO)C1 (stereo unspecified),100.8
5,CN(C)c1cc(NCc2cnc3n2CCN(CC2CC2)CC3)ncn1.O=C(O)C(F)(F)F,3.56
6,COC(=O)c1ccc(Cl)c(NS(=O)(=O)c2cnn(C)c2)c1,-1.605
7,O=C(NCc1ccccn1)C1CN(c2nc3ccccc3s2)CCN1 (stereo unspecified),4.696
8,c1nc(N2CCc3[nH]cnc3C2)c2cc[nH]c2n1,98.13
9,Cc1cc(C)c(CN2CCCC23Cc2ccccc2CNC3=O)c(C)c1 (stereo unspecified),111.5
10,Cc1ccc(OC[C@@H]2CNC[C@H](C(=O)NCC3CCCO3)C2)cn1 (stereo partly specified),2.624
11,COCCCC(=O)NS(=O)(=O)c1ccc2c(c1)OCCCO2,-8.462
12,CC(C(=O)Nc1ccc2ccccc2c1)N1CCC(n2ccnc2)CC1 (stereo unspecified),14.62
13,CN(C)c1nccc(-c2cnc(N(C)C)[nH]c2=O)n1,117.9
14,COc1ccc(C(C)N2CCC(CO)CC2)cc1Cl (stereo unspecified),2.465
15,CNC(=O)C1(N2CCC[C@H]2C(=O)NC2CCOCC2)CCOCC1.Cl,-3.696
16,O=C(CCN1CCCC1c1cccs1)N1CCc2sccc2C1 (stereo unspecified),2.808
17,CSCc1cc(F)ccc1CNCc1cccc(O)c1,105.8
18,CCN1CCN(C[C@@H]2CN(Cc3cnc(C(C)C)nc3)C[C@@H]2CO)CC1,-21.09
19,O=C(CN(Cc1cccc(F)c1)CC1CCCO1)N1CCCC1 (stereo unspecified),12.97
20,CC(=O)c1ccc(-n2ccc3nc(N4CCCC4)ncc3c2=O)cc1,-1.476
21,O=C(NCCSC1CCCC1)c1ccc(F)cc1F,11.89
22,COCCC1(C(=O)O)CCCN(CCOCc2ccccc2)C1 (stereo unspecified),2.553
23,O=C(c1n[nH]c(=O)c2ccccc12)N1CCCCC1c1ccn[nH]1 (stereo unspecified),-2.968
